± gives the standard deviation of the averaged measurements. The full data set covers some 5,400 targets. This sample favours those with the largest changes.

Drawing on the supplement of paper PMC6411743, this text covers NP40-soluble protein abundance for 5 targets.

Compound in the assay: Nc1nc2c(ncn2[C@@H]2O[C@H](COP(=O)(O)OP(=O)(O)OP(=O)(O)O)[C@@H](O)[C@H]2O)c(=O)[nH]1 [guanosine triphosphate]
Kind of assay: NP40-soluble protein abundance relative to vehicle (solubility fold change) (ratio); higher = more soluble protein in presence of GTP. As for the experimental part:
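Solubility proteome profiling in Jurkat crude lysate. Lysate was treated with Mg-GTP (0.1-10 mM) for 10 min at room temperature and 3 min at 37 °C, then solubilised with 0.8% NP40 and benzonase, followed by ultracentrifugation. Proteins were quantified by TMT10 LC-MS/MS; the value is the NP40-soluble abundance relative to the NP40-processed vehicle, from 3 independent experiments.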

Sequence of UniProt P17987 (P17987 whole entry, one chain of several): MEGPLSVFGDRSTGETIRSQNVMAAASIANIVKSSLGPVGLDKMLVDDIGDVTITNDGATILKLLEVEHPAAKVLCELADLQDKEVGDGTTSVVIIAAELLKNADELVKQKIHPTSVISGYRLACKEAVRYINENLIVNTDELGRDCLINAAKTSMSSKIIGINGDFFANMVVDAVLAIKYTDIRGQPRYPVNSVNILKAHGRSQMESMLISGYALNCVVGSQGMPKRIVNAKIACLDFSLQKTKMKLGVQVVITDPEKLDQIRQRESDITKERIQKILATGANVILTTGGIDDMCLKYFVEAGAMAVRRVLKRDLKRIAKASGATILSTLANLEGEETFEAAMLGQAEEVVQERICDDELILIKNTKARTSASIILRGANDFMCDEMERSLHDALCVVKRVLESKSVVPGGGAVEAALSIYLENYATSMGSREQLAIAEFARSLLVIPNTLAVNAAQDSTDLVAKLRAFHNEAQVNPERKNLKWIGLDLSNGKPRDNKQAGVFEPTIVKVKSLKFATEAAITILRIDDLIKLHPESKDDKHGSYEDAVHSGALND
Sequence of UniProt Q53GL7 (Q53GL7 whole entry, one chain of several): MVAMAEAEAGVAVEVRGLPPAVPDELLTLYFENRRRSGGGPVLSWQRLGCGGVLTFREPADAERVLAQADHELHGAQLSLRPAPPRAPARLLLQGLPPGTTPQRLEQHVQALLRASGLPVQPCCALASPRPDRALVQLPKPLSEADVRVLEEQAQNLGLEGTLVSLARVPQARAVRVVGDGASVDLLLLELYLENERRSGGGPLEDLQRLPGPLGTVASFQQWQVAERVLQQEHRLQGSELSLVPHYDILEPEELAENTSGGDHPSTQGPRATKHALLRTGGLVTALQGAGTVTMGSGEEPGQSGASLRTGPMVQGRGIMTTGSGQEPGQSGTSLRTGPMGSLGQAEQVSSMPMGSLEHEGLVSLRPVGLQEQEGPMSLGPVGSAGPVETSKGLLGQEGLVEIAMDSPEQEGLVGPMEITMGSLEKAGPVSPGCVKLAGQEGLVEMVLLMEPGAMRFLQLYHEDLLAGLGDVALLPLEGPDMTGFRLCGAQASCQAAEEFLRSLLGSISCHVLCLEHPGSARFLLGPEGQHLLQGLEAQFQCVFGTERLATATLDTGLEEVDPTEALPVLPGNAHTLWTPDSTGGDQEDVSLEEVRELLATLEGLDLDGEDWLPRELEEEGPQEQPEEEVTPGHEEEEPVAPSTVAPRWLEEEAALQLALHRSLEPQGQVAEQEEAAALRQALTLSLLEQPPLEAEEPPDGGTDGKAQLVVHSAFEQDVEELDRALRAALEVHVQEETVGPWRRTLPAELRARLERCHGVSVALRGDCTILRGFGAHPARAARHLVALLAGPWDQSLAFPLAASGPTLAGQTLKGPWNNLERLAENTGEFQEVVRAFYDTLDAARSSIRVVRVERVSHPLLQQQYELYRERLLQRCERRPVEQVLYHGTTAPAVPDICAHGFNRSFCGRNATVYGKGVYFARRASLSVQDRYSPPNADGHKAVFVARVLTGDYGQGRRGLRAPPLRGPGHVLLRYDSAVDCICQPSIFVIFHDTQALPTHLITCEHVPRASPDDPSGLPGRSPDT
Sequence of UniProt Q9BTT0 (Q9BTT0 whole entry, one chain of several): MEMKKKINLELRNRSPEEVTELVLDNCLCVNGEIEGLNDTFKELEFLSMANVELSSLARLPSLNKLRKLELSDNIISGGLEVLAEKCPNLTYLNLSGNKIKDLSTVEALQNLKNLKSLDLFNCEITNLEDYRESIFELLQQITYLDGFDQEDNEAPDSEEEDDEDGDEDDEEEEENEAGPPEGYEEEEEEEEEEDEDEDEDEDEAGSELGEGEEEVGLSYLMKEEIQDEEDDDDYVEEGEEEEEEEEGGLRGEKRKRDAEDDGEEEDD

Take “A0A0R4J2F3|Q9Y2S0|Q9Y2S0-2 (UniProt Q9Y2S0)”: the NP40-soluble protein abundance is, setting by setting: (concentration: 0.1mM) 1.01 ± 0.075; (concentration: 0.5mM) 0.925 ± 0.056; (concentration: 1mM) 1.11 ± 0.2; (concentration: 2mM) 1.16 ± 0.14; (concentration: 4mM) 1.2 ± 0.17; (concentration: 6mM) 1.17 ± 0.12. Besides, the NP40-soluble protein abundance (concentration: 8mM) was determined as 1.15 ± 0.21 and the NP40-soluble protein abundance (concentration: 10mM) came out at 1.24 ± 0.28.
For F5H136|P17987 (UniProt P17987), the NP40-soluble protein abundance was 0.988 ± 0.02 (concentration: 0.1mM); 1.07 ± 0.086 (concentration: 0.5mM); 1.08 ± 0.12 (concentration: 1mM); 1.11 ± 0.18 (concentration: 2mM); 1.09 ± 0.2 (concentration: 4mM); 1.1 ± 0.21 (concentration: 6mM). In addition, the NP40-soluble protein abundance (concentration: 8mM) came to 1.06 ± 0.19 and the NP40-soluble protein abundance (concentration: 10mM) was 1.02 ± 0.2.
In the case of E9PPH5|Q9BTT0|Q9BTT0-3 (UniProt Q9BTT0), the NP40-soluble protein abundance amounted to 0.838 ± 0.058 (concentration: 0.1mM); 0.874 ± 0.062 (concentration: 0.5mM); 0.978 ± 0.05 (concentration: 1mM); 0.94 ± 0.045 (concentration: 2mM); 0.937 ± 0.056 (concentration: 4mM); 0.946 ± 0.037 (concentration: 6mM). In addition, the NP40-soluble protein abundance came to 0.958 ± 0.038 (concentration: 8mM) and 1.08 ± 0.079 (concentration: 10mM).
On to E9PK67|E9PNI7|Q53GL7 (UniProt Q53GL7), for which the NP40-soluble protein abundance amounted to 1.05 ± 0.097 (concentration: 0.1mM); 1.06 ± 0.12 (concentration: 0.5mM); 0.954 ± 0.041 (concentration: 1mM); 1.01 ± 0.15 (concentration: 2mM); 0.982 ± 0.12 (concentration: 4mM); 0.935 ± 0.11 (concentration: 6mM). In addition, the NP40-soluble protein abundance runs as follows: (concentration: 8mM) 0.949 ± 0.019; (concentration: 10mM) 0.949 ± 0.08.
Turning to “A0A087WTT6|P62273|P62273-2 (UniProt P62273)”, the NP40-soluble protein abundance reads like this: (concentration: 0.1mM) 0.92 ± 0.14; (concentration: 0.5mM) 0.977 ± 0.14; (concentration: 1mM) 1.16 ± 0.29; (concentration: 2mM) 1.1 ± 0.19; (concentration: 4mM) 0.953 ± 0.29; (concentration: 6mM) 0.957 ± 0.27. Further, the NP40-soluble protein abundance was found to be 0.663 ± 0.15 (concentration: 8mM) and 0.939 ± 0.29 (concentration: 10mM).
